The results in this text go back to PubChem BioAssay (NCI).

What all share (assay): NCI-60 one-dose screen, 48 h (100 = growth as untreated, 0 = no growth, -100 = all killed)
What all share (conditions): 10 µM unless noted

The subject of assay [1] is HCT-15 colon.
In assay [2] the test system is HT29 colon.
Assay [3] relates to SNB-75 CNS.
In assay [4] the test system is SNB-19 CNS.
Assay [5] concerns U251 CNS.
Assay [6] has as its system PC-3 prostate.
Assay [7] relates to SK-MEL-5 melanoma.
The subject of assay [8] is UACC-62 melanoma.
The subject of assay [9] is LOX IMVI melanoma.
In assay [10] the test system is SK-MEL-28 melanoma.
For assay [11], the system named is SK-MEL-2 melanoma.
Assay [12] relates to EKVX NSCLC.
Assay [13] deals with SN12C renal.
Assay [14] deals with UO-31 renal.
Assay [15] concerns TK-10 renal.
Assay [16] concerns ACHN renal.
The test system of assay [17] is CAKI-1 renal.
Assay [18] has as its system A498 renal.
Assay [19] relates to CCRF-CEM leukemia.
For assay [20], the system named is MOLT-4 leukemia.

About 83,000 compounds went through this panel and 20% of them were active in at least one assay; those are over-represented in the sample as a whole.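 Values shown are percent growth following 48 h exposure of cells in 96-well plates to a single concentration of compound; below 10 was considered active.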 Unmarked numbers belong to inactive results. The source made the active and inactive calls.

In the case of `COc1cc(C[C@H]2COc3cc(O)cc(O)c3C2=O)ccc1O`, the growth in [1] is 19.9%; in [2], 83.8%; in assay [3], 14.1%; in [4] it was 31.5%; in assay [5], 22.3%; in [6], 29.7%. In addition, the growth in assay [7] was 22.4%; in assay [8], 30.9%; in [9], 38.6%; in assay [10], 58.4%; in assay [11], 13.2%; in assay [12] it was 74.3%. For the same compound, the growth in assay [13] is 40.9%; in assay [14], 48.8%; in [15], 58.7%; in assay [16], 41.7%; in assay [17], 35.8%; in assay [18] it was 90.4%. Further, the growth in assay [19] was 11.4%; in [20] it was 29.3%.

As to `O=C1/C(=C/c2ccc(Cl)cc2)CN(C(=O)C(Cl)Cl)C/C1=C\c1ccc(Cl)cc1`, the growth was -70% (active) in [1]; -31% (active) in assay [2]; -84% (active) in assay [3]; -92% (active) in [4]; -94.3% (active) in assay [5]; -38.4% (active) in [6]. Further, the growth in assay [7] is -89.3% (active); in [8], -59.6% (active); in [9], -93.1% (active); in assay [10], -81.5% (active); in [11] it was -15% (active); in assay [12], -60% (active). Moreover, the growth in [13] is -75.7% (active); in assay [14], -99.7% (active); in assay [15] it was -83.7% (active); in [16], -100% (active); in [17], -71% (active); in [18] it was -95.8% (active). The growth in assay [19] was 7% (active); in assay [20] it was -12.5% (active).

For `CN(C)CCC(CCN(C)C)(C(=O)O)c1ccccc1`, the growth in assay [1] is 99.7%; in [2], 96.6%; in [3], 97.2%; in assay [4], 101%; in assay [5] it was 102%; in [6], 92.7%. In addition, the growth was 102% in assay [7]; 103% in assay [8]; 106% in assay [9]; 105% in assay [10]; 102% in [11]; 107% in [12]. For the same compound, the growth in [13] was 98.4%; in assay [14] it was 88.3%; in [15] it was 106%; in assay [16], 98.5%; in assay [17], 95.4%; in assay [18] it was 90.4%. For the same compound, the growth is 100% in assay [19] and 109% in [20].

Consider `Cn1c2ccccc2c2c3c(c4c5cc(Br)ccc5n(C)c4c21)C(=O)N(O)C3=O`, for which the growth in assay [1] was 21%; in assay [2] it was 52.6%; in assay [3], 38.9%; in assay [4], 16%; in assay [5] it was 3.06% (active); in assay [6], 47%. The growth in [7] was -35.4% (active); in [8] it was -4.53% (active); in [9] it was -77.9% (active); in [10], 54.3%; in assay [11], 56.3%; in [12], 88.5%. Besides, the growth was -53.2% (active) in assay [13]; 2.59% (active) in assay [14]; 90.3% in assay [15]; -23% (active) in assay [16]; -22.4% (active) in assay [17]; 103% in assay [18]. The figures for the growth in assay [19] and in assay [20] were -22.2% (active) and -21.4% (active), respectively.

As for `NS(=O)(=O)c1ccc(C(=O)N=Nc2c(O)[nH]c3ccc(Cl)cc23)cc1`, the growth is 99.4% in assay [1]; 99.7% in assay [2]; 89% in [3]; 91.3% in [4]; 99.7% in [5]; 97.4% in [6]. The growth is 103% in assay [7]; 105% in assay [8]; 102% in assay [9]; 114% in assay [10]; 105% in assay [11]; 95.8% in assay [12]. The growth in assay [13] is 94.9%; in [14] it was 83.8%; in assay [15], 115%; in assay [16], 107%; in assay [17] it was 92.6%; in assay [18], 75.3%. Further, the growth in assay [19] was 99.7%; in assay [20], 107%.

Turning to `Nc1cccc(-c2ccc(COc3ccc(CC4SC(=O)NC4=O)cc3)cc2)c1` (stereo not given), the growth is 34.3% in assay [1]; 100% in assay [2]; 54.4% in [3]; 69.3% in assay [4]; 45.9% in [5]; 59.7% in [6]. The growth in [7] is 14.8%; in [8], 55.4%; in [9] it was 57.5%; in assay [10], 55.9%; in assay [11], 52.3%; in [12], 62.2%. The growth in [13] is 68.6%; in assay [14] it was 53.3%; in assay [15] it was 91.5%; in assay [16], 62.6%; in assay [17], 47.3%; in assay [18], 110%. For the same compound, the growth in assay [19] was 52.3%; in [20] it was 43.2%.

As to `Cc1ccccc1N1CCN(C(=S)c2ccccc2)CC1`, the growth in assay [1] is 98.8%; in assay [2], 96.2%; in assay [3] it was 84.7%; in assay [4] it was 98.8%; in assay [5] it was 93.4%; in assay [6], 101%. In addition, the growth in [7] is 96.8%; in assay [8], 82.9%; in assay [9] it was 92.3%; in assay [10] it was 109%; in assay [11] it was 85%; in assay [12], 96.1%. In addition, the growth is 96.6% in [13]; 82.1% in [14]; 108% in [15]; 106% in [16]; 75.3% in assay [17]; 101% in [18]. In addition, the growth was 114% in [19] and 106% in assay [20].
